Data taken from the supplement of paper PMC10849652.
Of roughly 7,900 targets only a part is listed; those with a hit were picked by preference. About 0.6% of all pairs of compound and target were hits.

What was measured:
Experiment in all cases: log2 fold change, soluble protein after heating vs DMSO (PISA); higher = thermal stabilisation; K562 cells, 10 uM, 30 min; active = over 0.2 and 3.5 SD of the protein, either way, in both replicates (recomputed)
erlotinib = compound: C#Cc1cccc(Nc2ncnc3cc(OCCOC)c(OCCOC)cc23)c1 [erlotinib]
Outline: (§1)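 Quantification of soluble protein used TMTpro 16plex LC-MS/MS, with channel sums equalised. Samples were the supernatant after 21,000xg for 90 min of pooled aliquots from K562 cells (2×10^6 cells/mL) treated with 10 μM compound for 30 min, heated for 3 min over 48°C-58°C, and extracted in PBS with 0.5% NP-40 at 4°C. Values, from duplicates, describe thermal stability against control samples on a log2 fold-change scale.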

[1] = compound: C/C(=N\NC(=O)C1=CC(=CC=C1)S(=O)(=O)N2CCOCC2)/C3=C(C=CC(=C3)Cl)O
Outline: as §1

[2] = compound: C1=CC(=C(C=C1Cl)C2=NC3=NC=CN=C3C(=N2)NC4=CC=NC=C4)F
Outline: as §1

[3] = compound: C1=CC(=CC=C1C2=NC3=C(N2)C=C(C=C3)C(=O)N)OC4=CC=C(C=C4)Cl
Outline: as §1

[4] = compound: C1=CC2=C(C=CC(=C2)/C=C\3/C(=O)NC(=NCC4=CC=CS4)S3)N=C1
Outline: as §1

[5] = compound: C1=CC2=NC=CN=C2C=C1/C=C/3\C(=O)NC(=O)S3
Outline: as §1

[6] = compound: C1=CC=C(C=C1)C2=NC(=C(N2)C3=CC=NC=C3)C4=CC(=C(C=C4)Cl)O
Outline: as §1

[7] = compound: C1=CC=C2C(=C1)C3=NNC4=CC=CC(=C43)C2=O
Outline: as §1

[8] = compound: C1CCN(C1)C(=O)NC2=CC=CC(=C2)NC3=NC=C(C(=N3)NCCC4=CN=CN4)Br
Outline: as §1

[9] = compound: C1CN(CCC1(CC2=CC=C(C=C2)Cl)N)C3=NC=NC4=C3C=CN4
Outline: as §1

IRAK-1-4 Inhibitor I = compound: C1COCCN1CCN2C3=CC=CC=C3N=C2NC(=O)C4=CC(=CC=C4)[N+](=O)[O-] [IRAK-1-4 Inhibitor I]
Outline: as §1

ibrutinib = compound: C=CC(=O)N1CCC[C@@H](n2nc(-c3ccc(Oc4ccccc4)cc3)c3c(N)ncnc32)C1 [ibrutinib]
Outline: as §1

[10] = compound: CC(=O)c1cnc2ccc(-c3cc(Cl)c(O)c(Cl)c3)nc2c1N[C@H]1CC[C@H](CN(C)C)CC1
Outline: as §1

ralimetinib = compound: CC(C)(C)Cn1c(N)nc2ccc(-c3[nH]c(C(C)(C)C)nc3-c3ccc(F)cc3)nc21 [ralimetinib]
Outline: as §1

[11] = compound: CC(C)(O)CC(=O)NCCn1ccc2ncnc(Nc3ccc(Oc4cccc(C(F)(F)F)c4)c(Cl)c3)c21
Outline: as §1

[12] = compound: CC(C)C1=C2N=C(C=C(N2N=C1)NCC3=CC=CC=C3)NCCCCCCN
Outline: as §1

[13] = compound: CC(C)C[C@@H](C=O)NC(=O)[C@H](CC(C)C)NC(=O)[C@H](CC(C)C)NC(=O)OCc1ccccc1
Outline: as §1

pinometostat = compound: CC(C)N(C[C@H]1O[C@@H](n2cnc3c(N)ncnc32)[C@H](O)[C@@H]1O)[C@H]1C[C@@H](CCc2nc3cc(C(C)(C)C)ccc3[nH]2)C1 [pinometostat]
Outline: as §1

[14] = compound: CC1=C(C(CC(=O)N1)C2=CC=C(C=C2)C(F)(F)F)C(=O)NC3=C(C=C4C(=C3)C=NN4)F
Outline: as §1

[15] = compound: CC1=C(C2=C(C=C1)C(=O)C3=CC=CC=C3N2CCCN)C
Outline: as §1

Measured: log2 fold change

HAT1 (UniProt O14929)
inactive: erlotinib -0.048 | [1] 0.036 | [2] 0.044 | [3] 0.048 | [4] -0.075 | [5] -0.045 | [6] 0.03 | [7] 0.027 | [8] -0.055 | [9] 0.069 | IRAK-1-4 Inhibitor I 0.027 | ibrutinib -0.009 | [10] -0.109 | ralimetinib -0.003 | [11] -0.027 | [12] 0.006 | [13] -0.022 | pinometostat -0.048 | [14] -0.013 | [15] -0.03

GABARAPL2 (UniProt P60520)
active: [12] -0.269
inactive: erlotinib 0.065 | [1] 0.013 | [2] 0.021 | [3] -0.02 | [4] 0.072 | [5] 0.016 | [6] 0.077 | [7] 0.008 | [8] -0.027 | [9] -0.021 | IRAK-1-4 Inhibitor I 0.107 | ibrutinib -0.018 | [10] -0.076 | ralimetinib 0.008 | [11] -0.028 | [13] -0.007 | pinometostat -0.103 | [14] 0.016 | [15] -0.015

GAGE12F (UniProt P0CL80)
inactive: erlotinib -0.056 | [1] -0.061 | [2] 0.017 | [3] -0.035 | [4] 0.08 | [5] 0.025 | [6] -0.007 | [7] 0.011 | [8] -0.088 | [9] 0.052 | IRAK-1-4 Inhibitor I 0.045 | ibrutinib 0.025 | [10] 0.037 | ralimetinib -0.038 | [11] 0.02 | [12] 0.015 | [13] 0.019 | pinometostat -0.06 | [14] 0.004 | [15] 0.128

GLUL (UniProt P15104)
Chain of UniProt P15104 (P15104 whole entry, looked up): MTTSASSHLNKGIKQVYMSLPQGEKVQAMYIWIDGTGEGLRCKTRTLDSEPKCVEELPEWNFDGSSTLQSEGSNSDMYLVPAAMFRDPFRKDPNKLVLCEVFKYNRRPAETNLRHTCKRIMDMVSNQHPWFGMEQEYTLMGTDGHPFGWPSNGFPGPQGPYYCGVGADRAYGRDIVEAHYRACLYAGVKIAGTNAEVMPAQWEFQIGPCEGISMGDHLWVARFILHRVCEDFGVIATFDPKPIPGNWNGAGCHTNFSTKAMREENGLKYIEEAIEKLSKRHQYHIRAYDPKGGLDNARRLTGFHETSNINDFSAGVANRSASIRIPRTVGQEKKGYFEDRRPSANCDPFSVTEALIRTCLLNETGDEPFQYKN
inactive: erlotinib -0.058 | [1] 0.016 | [2] 0.027 | [3] 0.022 | [4] -0.006 | [5] -0.003 | [6] -0.007 | [7] -0.045 | [8] -0.037 | [9] 0.017 | IRAK-1-4 Inhibitor I 0.054 | ibrutinib 0.009 | [10] -0.049 | ralimetinib -0.02 | [11] 0.018 | [12] 0.058 | [13] -0.013 | pinometostat -0.021 | [14] 0.105 | [15] -0.058

GALK1 isoform 2 (UniProt P51570)
Chain of UniProt P51570 (P51570 whole entry, looked up): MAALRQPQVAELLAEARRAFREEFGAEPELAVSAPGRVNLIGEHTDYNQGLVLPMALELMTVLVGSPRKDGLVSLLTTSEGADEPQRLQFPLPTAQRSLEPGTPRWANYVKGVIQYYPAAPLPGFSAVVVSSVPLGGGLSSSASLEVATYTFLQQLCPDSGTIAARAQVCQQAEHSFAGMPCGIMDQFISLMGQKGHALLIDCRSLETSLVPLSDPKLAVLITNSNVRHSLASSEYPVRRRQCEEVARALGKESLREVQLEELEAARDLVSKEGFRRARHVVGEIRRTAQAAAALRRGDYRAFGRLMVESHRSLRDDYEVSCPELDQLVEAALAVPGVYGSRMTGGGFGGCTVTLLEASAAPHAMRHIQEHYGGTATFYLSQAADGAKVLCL
inactive: erlotinib 0.002 | [1] 0.082 | [2] 0.158 | [3] -0.023 | [4] -0.08 | [5] 0.016 | [6] 0.07 | [7] 0.055 | [8] -0.094 | [9] 0.076 | IRAK-1-4 Inhibitor I 0.046 | ibrutinib 0.024 | [10] 0.018 | ralimetinib 0.081 | [11] -0.081 | [12] -0.004 | [13] -0.121 | pinometostat 0.041 | [14] 0.023 | [15] -0.018

IFT74 (UniProt Q96LB3)
Chain of UniProt Q96LB3 (Q96LB3 whole entry, looked up): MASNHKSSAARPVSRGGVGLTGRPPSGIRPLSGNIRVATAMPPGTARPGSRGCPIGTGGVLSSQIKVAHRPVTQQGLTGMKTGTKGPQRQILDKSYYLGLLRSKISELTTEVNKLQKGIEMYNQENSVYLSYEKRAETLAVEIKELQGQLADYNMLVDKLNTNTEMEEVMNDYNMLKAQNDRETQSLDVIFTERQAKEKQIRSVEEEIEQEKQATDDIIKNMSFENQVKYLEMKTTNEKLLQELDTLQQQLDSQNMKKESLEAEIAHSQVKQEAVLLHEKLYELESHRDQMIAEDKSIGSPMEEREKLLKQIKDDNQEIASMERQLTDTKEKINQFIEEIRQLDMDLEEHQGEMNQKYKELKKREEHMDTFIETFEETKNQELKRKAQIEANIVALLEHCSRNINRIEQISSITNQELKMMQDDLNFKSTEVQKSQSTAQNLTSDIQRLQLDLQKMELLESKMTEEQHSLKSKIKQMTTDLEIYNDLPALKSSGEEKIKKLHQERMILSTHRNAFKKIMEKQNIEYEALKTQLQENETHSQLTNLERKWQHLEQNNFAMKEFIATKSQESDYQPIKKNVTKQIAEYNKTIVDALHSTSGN
active: [1] -0.95
inactive: erlotinib 0.248 | [2] 0.125 | [3] -0.352 | [4] 0.087 | [5] -0.033 | [6] 0.211 | [7] -0.038 | [8] -0.076 | [9] 0.337 | IRAK-1-4 Inhibitor I 0.067 | ibrutinib 0.146 | [10] 0.02 | ralimetinib 0.27 | [11] -0.095 | [12] 0.191 | [13] 0.076 | pinometostat -0.024 | [14] -0.085 | [15] 0.071

HBA1 (UniProt P69905)
Chain of UniProt P69905 (P69905 whole entry, looked up): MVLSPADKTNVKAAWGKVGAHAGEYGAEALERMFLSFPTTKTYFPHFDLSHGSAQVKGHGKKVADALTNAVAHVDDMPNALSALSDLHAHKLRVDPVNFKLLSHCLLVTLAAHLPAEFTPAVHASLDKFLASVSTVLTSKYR
inactive: erlotinib -0.058 | [1] 0.048 | [2] 0.215 | [3] 0.063 | [4] 0.104 | [5] 0.023 | [6] 0.123 | [7] -0.026 | [8] -0.105 | [9] 0.031 | IRAK-1-4 Inhibitor I 0.002 | ibrutinib 0.007 | [10] -0.03 | ralimetinib -0.037 | [11] -0.035 | [12] 0.094 | [13] -0.056 | pinometostat 0.025 | [14] -0.019 | [15] 0.127

GSK3A (UniProt P49840)
active: [10] 0.303
inactive: erlotinib -0.02 | [1] 0.015 | [2] 0.01 | [3] 0.045 | [4] -0.001 | [5] -0.001 | [6] 0.18 | [7] 0.147 | [8] 0.131 | [9] 0.019 | IRAK-1-4 Inhibitor I 0.099 | ibrutinib 0.011 | ralimetinib -0.061 | [11] -0.107 | [12] 0.011 | [13] -0.022 | pinometostat -0.031 | [14] 0.011 | [15] 0.022

GNB2 (UniProt P62879)
Chain of UniProt P62879 (P62879 whole entry, looked up): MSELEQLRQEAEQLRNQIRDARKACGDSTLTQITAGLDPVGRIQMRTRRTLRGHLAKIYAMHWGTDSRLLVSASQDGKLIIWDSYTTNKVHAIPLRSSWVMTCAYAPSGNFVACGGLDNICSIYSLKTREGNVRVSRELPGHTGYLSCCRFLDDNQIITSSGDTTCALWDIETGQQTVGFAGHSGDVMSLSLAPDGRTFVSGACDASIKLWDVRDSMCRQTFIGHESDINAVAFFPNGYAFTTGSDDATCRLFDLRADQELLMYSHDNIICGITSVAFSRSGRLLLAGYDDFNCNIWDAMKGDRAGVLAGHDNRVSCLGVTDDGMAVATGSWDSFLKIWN
inactive: erlotinib 0.003 | [1] 0.079 | [2] -0.04 | [3] 0.051 | [4] -0.016 | [5] 0.007 | [6] -0.003 | [7] 0.008 | [8] -0.057 | [9] -0.002 | IRAK-1-4 Inhibitor I -0.021 | ibrutinib 0.003 | [10] -0.013 | ralimetinib 0.016 | [11] 0.013 | [12] 0.022 | [13] -0.025 | pinometostat 0.016 | [14] -0.034 | [15] 0.076

FBXO7 (UniProt Q9Y3I1)
Chain of UniProt Q9Y3I1 (Q9Y3I1 whole entry, looked up): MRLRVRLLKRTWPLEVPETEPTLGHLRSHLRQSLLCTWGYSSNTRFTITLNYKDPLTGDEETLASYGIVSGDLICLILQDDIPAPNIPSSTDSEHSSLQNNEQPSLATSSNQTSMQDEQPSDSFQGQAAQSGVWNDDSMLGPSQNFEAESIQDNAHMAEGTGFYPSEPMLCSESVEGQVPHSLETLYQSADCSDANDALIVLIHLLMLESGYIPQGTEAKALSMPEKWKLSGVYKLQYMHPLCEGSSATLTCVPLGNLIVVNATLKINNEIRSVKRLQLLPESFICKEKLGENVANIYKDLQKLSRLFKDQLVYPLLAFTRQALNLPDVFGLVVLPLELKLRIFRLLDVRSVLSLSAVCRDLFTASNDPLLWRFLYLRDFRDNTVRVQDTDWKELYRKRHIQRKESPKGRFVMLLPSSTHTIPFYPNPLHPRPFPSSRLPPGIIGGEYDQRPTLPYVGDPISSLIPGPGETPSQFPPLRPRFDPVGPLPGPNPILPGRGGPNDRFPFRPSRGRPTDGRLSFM
inactive: erlotinib 0.039 | [1] 0.033 | [2] 0.014 | [3] -0.055 | [4] 0.033 | [5] -0.038 | [6] 0.001 | [7] -0.014 | [8] 0.005 | [9] 0 | IRAK-1-4 Inhibitor I -0.008 | ibrutinib 0.036 | [10] -0.024 | ralimetinib -0.005 | [11] -0.068 | [12] 0.001 | [13] -0.013 | pinometostat 0.042 | [14] -0.021 | [15] 0.044

HMGCR isoform 3 (UniProt P04035)
Chain of UniProt P04035 (P04035 whole entry, looked up): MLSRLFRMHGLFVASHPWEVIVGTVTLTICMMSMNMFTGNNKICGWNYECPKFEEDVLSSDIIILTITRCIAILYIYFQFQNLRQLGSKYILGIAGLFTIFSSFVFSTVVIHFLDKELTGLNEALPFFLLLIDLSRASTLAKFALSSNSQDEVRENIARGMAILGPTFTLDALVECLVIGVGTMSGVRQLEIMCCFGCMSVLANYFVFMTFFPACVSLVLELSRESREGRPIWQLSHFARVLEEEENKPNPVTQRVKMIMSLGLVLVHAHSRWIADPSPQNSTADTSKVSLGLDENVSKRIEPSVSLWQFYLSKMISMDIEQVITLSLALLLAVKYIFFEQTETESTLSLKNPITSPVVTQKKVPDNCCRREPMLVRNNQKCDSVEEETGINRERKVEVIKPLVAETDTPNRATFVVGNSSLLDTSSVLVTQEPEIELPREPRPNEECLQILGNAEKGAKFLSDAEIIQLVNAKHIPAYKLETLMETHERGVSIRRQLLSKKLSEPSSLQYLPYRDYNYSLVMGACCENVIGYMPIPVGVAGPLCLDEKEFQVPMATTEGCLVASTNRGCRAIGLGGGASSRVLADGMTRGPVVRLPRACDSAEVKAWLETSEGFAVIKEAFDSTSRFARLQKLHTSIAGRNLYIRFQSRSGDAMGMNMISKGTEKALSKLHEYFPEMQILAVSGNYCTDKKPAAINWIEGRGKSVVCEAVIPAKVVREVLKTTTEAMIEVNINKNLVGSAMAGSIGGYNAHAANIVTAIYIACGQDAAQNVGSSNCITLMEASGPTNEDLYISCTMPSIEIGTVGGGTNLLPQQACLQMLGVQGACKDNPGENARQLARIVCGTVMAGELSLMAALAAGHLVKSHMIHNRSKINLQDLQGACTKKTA
inactive: erlotinib -0.089 | [1] 0.025 | [2] -0.001 | [3] 0.032 | [4] -0.038 | [5] 0.101 | [6] -0.033 | [7] -0.137 | [8] -0.081 | [9] 0 | IRAK-1-4 Inhibitor I 0.037 | ibrutinib -0.001 | [10] 0.022 | ralimetinib -0.005 | [11] -0.023 | [12] 0.029 | pinometostat 0.014 | [14] 0.011 | [15] -0.044
active: [13] 0.383

HDAC6 (UniProt Q9UBN7)
Chain of UniProt Q9UBN7 (Q9UBN7 whole entry, looked up): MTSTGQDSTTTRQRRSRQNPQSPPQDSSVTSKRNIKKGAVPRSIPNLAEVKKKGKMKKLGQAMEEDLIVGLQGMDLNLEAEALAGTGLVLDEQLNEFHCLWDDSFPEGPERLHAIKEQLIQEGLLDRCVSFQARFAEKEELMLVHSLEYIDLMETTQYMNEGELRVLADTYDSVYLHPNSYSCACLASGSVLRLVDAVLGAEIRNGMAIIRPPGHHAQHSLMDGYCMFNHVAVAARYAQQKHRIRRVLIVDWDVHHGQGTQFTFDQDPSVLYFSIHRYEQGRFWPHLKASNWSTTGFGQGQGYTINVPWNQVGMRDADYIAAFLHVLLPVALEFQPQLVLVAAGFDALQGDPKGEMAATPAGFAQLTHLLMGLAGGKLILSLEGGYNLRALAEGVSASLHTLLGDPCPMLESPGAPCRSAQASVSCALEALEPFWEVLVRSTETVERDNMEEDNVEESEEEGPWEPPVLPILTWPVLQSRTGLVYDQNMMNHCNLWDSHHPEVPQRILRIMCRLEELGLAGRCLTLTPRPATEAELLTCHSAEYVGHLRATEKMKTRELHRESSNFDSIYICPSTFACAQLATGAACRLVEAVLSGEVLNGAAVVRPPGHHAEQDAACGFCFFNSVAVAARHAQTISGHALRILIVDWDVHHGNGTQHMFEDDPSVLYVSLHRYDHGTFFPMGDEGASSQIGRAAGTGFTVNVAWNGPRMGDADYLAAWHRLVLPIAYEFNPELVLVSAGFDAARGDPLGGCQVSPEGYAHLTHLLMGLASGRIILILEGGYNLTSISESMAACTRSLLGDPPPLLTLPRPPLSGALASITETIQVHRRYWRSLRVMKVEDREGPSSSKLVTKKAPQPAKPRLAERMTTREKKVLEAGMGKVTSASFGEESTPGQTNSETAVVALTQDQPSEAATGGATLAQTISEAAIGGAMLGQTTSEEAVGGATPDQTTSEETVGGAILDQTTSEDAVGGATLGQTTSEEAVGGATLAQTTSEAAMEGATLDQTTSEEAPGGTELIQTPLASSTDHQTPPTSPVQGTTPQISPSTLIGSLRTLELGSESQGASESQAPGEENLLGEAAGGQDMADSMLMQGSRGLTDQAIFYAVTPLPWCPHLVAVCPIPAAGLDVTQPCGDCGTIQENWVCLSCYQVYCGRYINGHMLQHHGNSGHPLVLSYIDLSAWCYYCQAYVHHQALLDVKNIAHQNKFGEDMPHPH
inactive: [1] 0.033 | [2] -0.007 | [3] -0.007 | [4] 0.041 | [5] -0.164 | [6] 0.033 | [7] 0.07 | [8] -0.043 | [9] 0.115 | IRAK-1-4 Inhibitor I -0.086 | ibrutinib 0.314 | [10] -0.03 | ralimetinib 0.034 | [11] -0.023 | [12] 0.069 | [13] -0.025 | pinometostat 0.009 | [14] -0.046 | [15] 0.021
active: erlotinib 0.43

IFI30 (UniProt P13284)
inactive: erlotinib 0.061 | [1] 0.018 | [2] -0.084 | [3] 0.012 | [4] -0.089 | [5] 0.026 | [6] 0.067 | [7] 0.009 | [8] -0.004 | [9] 0.026 | IRAK-1-4 Inhibitor I 0.157 | ibrutinib 0.049 | [10] 0.088 | ralimetinib -0.05 | [11] 0.063 | [12] 0.087 | [13] -0.012 | pinometostat 0.019 | [14] -0.008 | [15] -0.099

GPKOW (UniProt Q92917)
Chain of UniProt Q92917 (Q92917 whole entry, looked up): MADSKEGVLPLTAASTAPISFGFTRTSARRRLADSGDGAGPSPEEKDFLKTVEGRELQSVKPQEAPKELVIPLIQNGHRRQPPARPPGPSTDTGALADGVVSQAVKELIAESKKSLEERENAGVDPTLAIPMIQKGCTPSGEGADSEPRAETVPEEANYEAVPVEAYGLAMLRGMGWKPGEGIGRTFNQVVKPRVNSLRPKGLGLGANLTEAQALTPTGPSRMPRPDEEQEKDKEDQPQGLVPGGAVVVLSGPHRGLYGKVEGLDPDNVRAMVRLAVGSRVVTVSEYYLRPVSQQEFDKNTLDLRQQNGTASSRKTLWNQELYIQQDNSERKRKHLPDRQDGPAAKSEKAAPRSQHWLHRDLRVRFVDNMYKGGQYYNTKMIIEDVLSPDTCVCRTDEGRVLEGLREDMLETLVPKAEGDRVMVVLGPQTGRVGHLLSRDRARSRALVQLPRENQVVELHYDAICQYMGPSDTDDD
inactive: erlotinib 0.099 | [1] 0.116 | [2] 0.016 | [3] 0.016 | [4] 0.057 | [5] 0.013 | [6] -0.016 | [7] 0.029 | [8] -0.011 | [9] 0.001 | IRAK-1-4 Inhibitor I -0.016 | ibrutinib -0.005 | [10] -0.172 | ralimetinib -0.08 | [11] -0.026 | [12] -0.184 | [13] 0.006 | pinometostat 0.047 | [14] -0.034 | [15] 0.056

GALC (UniProt P54803)
inactive: erlotinib -0.023 | [1] -0.002 | [2] -0.051 | [3] 0.041 | [4] 0.009 | [5] 0.028 | [6] -0.017 | [7] -0.011 | [8] -0.032 | [9] 0.08 | IRAK-1-4 Inhibitor I 0.053 | ibrutinib 0.017 | [10] 0.016 | ralimetinib -0.012 | [11] 0.041 | [12] -0.122 | [13] 0.05 | pinometostat 0.067 | [14] 0.035 | [15] -0.003

GTF2E2 (UniProt P29084)
inactive: erlotinib 0.028 | [1] 0.137 | [2] 0.048 | [3] -0.001 | [4] 0.09 | [5] 0.003 | [6] -0.002 | [7] 0.03 | [8] -0.03 | [9] -0.13 | IRAK-1-4 Inhibitor I -0.041 | ibrutinib -0.008 | [10] -0.104 | ralimetinib -0.012 | [11] -0.033 | [12] -0.137 | [13] 0.075 | pinometostat 0.056 | [14] 0.001 | [15] 0.056
